Assay outcomes deposited in PubChem BioAssay by National Center for Advancing Translational Sciences (NCATS).
D1 antagonist: human D1 dopamine receptor antagonism | HEK293 TREx D1 cells, calcium flux, dopamine EC80; active compounds read low | P21728 | 360,000 compounds, 3.2% hits | activity change, negative = inhibition, % at 10 µM | AID 504652; in the data active = activity change below about -30%; note: % is set by controls: 0 for no effect and ±100 for the full control effect
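Tetracycline-induced HEK293 Trex D1 cells, force-coupled to calcium, dye-loaded; compounds added and read 180 s, then EC80 dopamine added and calcium flux tracked kinetically another 180 s.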
TRHR agonist: agonists of human TRH receptor. P34981. TRHR cells, calcium flux fluo-8, FDSS agonist mode. activation, % at 2 µM. AID 493084. 360,000 compounds, 0.18% hits; note: 0% is about no effect
Target sequence (P34981 whole entry, looked up): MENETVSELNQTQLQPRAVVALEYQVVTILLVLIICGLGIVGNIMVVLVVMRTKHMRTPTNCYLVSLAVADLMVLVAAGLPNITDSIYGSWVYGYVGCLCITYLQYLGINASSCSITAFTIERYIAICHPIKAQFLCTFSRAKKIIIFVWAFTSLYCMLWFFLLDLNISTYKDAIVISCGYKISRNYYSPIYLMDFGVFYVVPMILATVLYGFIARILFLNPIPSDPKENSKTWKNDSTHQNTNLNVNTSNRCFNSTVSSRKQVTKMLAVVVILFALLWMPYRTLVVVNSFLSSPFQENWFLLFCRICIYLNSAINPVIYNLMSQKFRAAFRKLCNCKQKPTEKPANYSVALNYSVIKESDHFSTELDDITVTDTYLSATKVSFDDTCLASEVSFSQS
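In this calcium-flux screen, cells bearing human TRHR are dye-loaded with fluo-8, baselined for 10 cycles, then exposed to library compounds; positive kinetic calcium responses during the agonist phase mark hits, with TRH as control.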
D1 potentiator: enhances dopamine response at the human D1 receptor; P21728; HEK293 TREx D1 cells, calcium flux, dopamine EC20 potentiation; potentiation, % at 10 µM; 360,000 compounds, 0.036% hits; AID 504651; in the data active = potentiation above about 30%; note: 0% is about no effect
D1 agonist: agonists of human D1 dopamine receptor | P21728 | HEK293 T-REx D1 cells, calcium flux, agonist mode | activation, % at 2 µM | 360,000 compounds, 1% hits; note: 0% is about no effect
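Agonism was scored from calcium flux recorded over 180 s (1 read/s) after pintool compound addition, following a 10-cycle baseline. Cells were inducible force-coupled HEK293 TREx D1, plated overnight at 30 C and loaded with no-wash calcium dye.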
TRHR PAM: allosteric enhancers of human TRH receptor. enhancement, % at 2 µM. TRHR cells, fluo-8 calcium fluorescence, EC20 TRH enhancement. AID 493056. P34981. 360,000 compounds, 0.66% hits; in the data active = enhancement above about 30%; note: 0% is about no effect
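TRHR-expressing cells loaded with fluo-8 calcium dye were read kinetically (ex 480/em 530) during compound addition, then stimulated with an EC20 of TRH (10 nM final). Enhancement of the Gq-mediated intracellular calcium response was scored.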
An asterisk follows results filed as active; x = not tested or not shown; ! = not confirmed by another sample. The list is not random: actives were taken first. Their share in the collection is about 4.6%. Cut-off read from the data, not from the text of the source, unless noted: active = activation above about 30%; inactive = the rest.

SMILES	D1 antagonist	TRHR agonist	D1 potentiator	D1 agonist	TRHR PAM
O=C(COC(=O)c1cc(-c2ccccc2)nc2ccccc12)Nc1ccc2c(c1)OCO2	-42*	0	-3	2	-4
Cc1ccc(NC(=O)C2CCCN2S(=O)(=O)c2cccc3cccnc23)cc1C (stereo not given)	-6	0	-3	-2	-3
Cc1cc(N)n2nc(-c3ccccc3)cc2n1	-41*	0	-8	1	3
O=S(=O)(c1ccccc1)c1nc(-c2cccs2)oc1N1CCCCC1	3	0	1	1	36*
CN(C)CCCN(C(=O)CCc1ccccc1)c1nc2ccc(Br)cc2s1	-16	1	-3	23	-2
CCOC(=O)c1ccccc1NC(=O)CSc1cn(CC(=O)N2CCOCC2)c2ccccc12	6	-1	-2	0	24
COc1ccc(CNCCSc2nnnn2-c2ccccc2)cc1	-1	0	3	14	5
COc1ccc(C2C(=O)N(C3CCCCCC3)CC(=O)N2CCC2=CCCCC2)cc1 (stereo not given)	-6	0	-2	-1	1
COc1ccc(CCNCc2ccc(OCc3ccccc3)cc2)cc1	19	1	3	61*	7
CCCOC(=O)/C(=C\c1ccc([N+](=O)[O-])o1)NC(=O)c1ccccc1	-2	3	-4	2	-3
Cc1ccc(-c2cn(-c3ccc(Cl)cc3)c(S(=O)(=O)CC(=O)Nc3ccccc3)n2)cc1	4	1	2	6	5
COc1ccc(OC)c(/C=C/c2nc3ccccc3c(=O)n2-c2ccc(F)c(Cl)c2)c1	-6	-1	-2	-4	-4
Cc1ccc(S(=O)(=O)NCCc2nnc3ccc(SCc4ccccc4F)nn23)cc1	-3	-1	0	-1	-11
OCCN(CCO)CC(O)Cn1c2ccccc2c2ccccc21 (stereo not given)	11	0	1	3	6
COc1ccccc1-n1c(/C=C/c2c(C)n(C)c3ccccc23)nc2ccccc2c1=O	2	6	0	18	-20
Cc1ccc(-c2cc(-c3ccc(F)cc3)nc(N)c2C#N)o1	-59*	1	-8	2	1
CCOc1ccc(CCNC(=O)c2cn(CC)c3ccc(S(=O)(=O)N4CCc5ccccc5C4)cc3c2=O)cc1OCC	-47*	1	9	0	-4
CCOc1ccc(-c2nc3c(c(SCC(=O)N4CCCCC4)n2)Cc2cc(C)ccc2O3)cc1	-6	1	1	0	3
O=C(Nc1ccc(F)cc1)c1cccnc1NCCc1ccccc1	-33*	1	-4	1	-2
COc1ccc2c(c1OC)CN1CCc3cc4c(cc3[C@@H]1[C@@H]2O)OCO4	-66*	0	-12	-2	-4
COc1ccc(N2CCN(C(=O)CCn3cnc4onc(-c5ccc(F)cc5)c4c3=O)CC2)cc1	-16	-1	-4	1	-9
Cc1oc(-c2cccc(Cl)c2)nc1CN1CCCC(C(=O)NCc2ccc(Cl)cc2)C1 (stereo not given)	-2	0	-3	5	-10
O=C(NCCNC(=O)c1ccccc1O)c1ccccc1O	-3	1	-1	2	0
O=C(NCCOc1ccccc1Cl)C(=O)NCCOc1ccccc1Cl	-5	0	-1	5	4
O=C(O)c1nn(-c2cccc(Cl)c2)c(=O)cc1O	-44*	0	-4	1	2
SMILES	D1 antagonist	TRHR agonist	D1 potentiator	D1 agonist	TRHR PAM
Cc1nc2ccccn2c1C(=O)NC1CCCc2ccccc21 (stereo not given)	-34*	-2	-7	6	3
COc1ccc(-n2cc(CNCCc3nc(C)cc(C)n3)c(-c3ccccc3Cl)n2)cc1	25	1	-1	40*	14
O=C(Nc1nc(-c2ccc(Br)cc2)cs1)c1cccnc1	-2	0	4	3	-10
COc1ccccc1Nc1sc(C(=O)c2ccc(F)cc2)c(N)c1S(=O)(=O)c1ccc(C)cc1	16	2	-1	32*	5
CCn1cc2nc(SCC(=O)Nc3cc(OC)ccc3OC)n(Cc3ccc(Cl)cc3)c(=O)c2n1	12	1	5	1	12
O=C(O)c1ccc(COc2ccccc2/C=C2\NC(=O)N(Cc3ccc(F)cc3)C2=O)cc1	-33*	0	6	5	-6
CSc1ccc(CNC(=O)Cn2c(-c3cccs3)cc3cc(F)ccc32)cc1	-2	0	6	4	3
NC(=O)CC(NC(=O)Cc1ccc(Br)cc1)c1ccc(N2CCCCCCC2)c([N+](=O)[O-])c1 (stereo not given)	-7	-1	-2	0	9
Cc1cc2c(s1)c1cnn(Cc3cccc([N+](=O)[O-])c3)c(=O)c1n2C	-5	0	6	9	6
CCOC(=O)N1CCN(CC(=O)Nc2sc(CC)cc2C(=O)c2ccc(OC)cc2)CC1	-31*	2	2	8	0
CCOc1ccc(N2CC(c3nc4ccccc4n3CCCOc3ccccc3OC)CC2=O)cc1 (stereo not given)	-22	1	-2	5	-8
COc1cccc(-n2c(-c3ccco3)nc3c(cnn3-c3ccccc3C)c2=O)c1	-10	1	0	5	1
Cc1cc(=O)n(C)c2ccc(S(=O)(=O)N3CCOCC3)cc12	10	0	-2	-2	3
Cc1ccc2c(c1)C1CN(C)CCC1N2C(=O)c1ccc(Cl)c(S(=O)(=O)N2CCOCC2)c1 (stereo not given)	-45*	1	-5	2	-2
COc1ccc(-n2c(=O)c3c(c4cc(OC)ccc4n3C)n(Cc3cc(C)ccc3C)c2=O)cc1	-74*	0	-3	-1	3
Cc1cc(C)cc(NC(=O)N2CCCN(c3c(Cl)cncc3Cl)CC2)c1	-33*	0	-4	0	-7
COc1cc(C)c(Cl)cc1S(=O)(=O)N1CCCC1	-34*	0	-7	1	-4
COc1cc2[nH]c(C(=O)NCCc3ccccc3)cc2c(OC)c1OC	-2	0	-5	1	-4
O=S(=O)(Nc1ccccc1O)c1cccc2cccnc12	-35*	1	-12	13	0
O=C(CN1C(=O)/C(=C\c2ccccc2Cl)Sc2ccccc21)NCCCN1CCOCC1	-1	2	-9	17	-4
Cc1cc(C)nc(NC(=NCCc2c[nH]c3ccccc23)NC(=O)C(C)(C)C)n1	-55*	0	-18	3	2
O=[N+]([O-])c1ccc(Oc2ccc(S(=O)(=O)N3CCOCC3)cc2)cc1	-42*	-1	x	17	7
Cc1cccc(C)c1OCCn1nnc2ccccc21	-42*	0	-2	8	9
COc1ccccc1N1CCN(c2ncnc3c2cnn3-c2cc(Cl)ccc2C)CC1	-8	0	-3	-4	-1
O=C(O)CN1C(=O)/C(=C/c2ccc(-c3cccc(Cl)c3)o2)SC1=S	13	2	10	5	32*
